Data published in PubChem BioAssay (NCATS).
Results filed as inconclusive are left out. Calls of active or inactive are those of the source. Calls come from the whole dose curve; as a rule, active = well fitted cell-killing curve with a large enough effect; inconclusive = small, poorly fitted or top-dose-only effect, or effect the other way; inactive = flat fitted curve, though single readings scatter.

Columns and labels:
Test in all cases: Primary qHTS to identify gynecologic anti-cancer compounds using libraries of approved drugs and bioactive compounds (AID 1345084); note: nearly all actives have a fitted effect of over 55% in size
C33A = details: Gynecologic cancer cell panel viability, ATPlite luminescence, 48 h; series mostly up to 57.5 µM
Summary of the method: (§1)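 ATP-based viability (ATPlite), 1,000 cells/well, 16 h pre-incubation, 48 h compound at 37 C, 5% CO2, 15 min RT before read.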

CAOV3 = details: Gynecologic cancer cell panel viability, ATPlite luminescence, 48 h; series mostly up to 57.5 µM
Summary of the method: as §1

CASKI = details: Gynecologic cancer cell panel viability, ATPlite luminescence, 48 h; series mostly up to 57.5 µM
Summary of the method: as §1

Es-2 = details: Gynecologic cancer cell panel viability, ATPlite luminescence, 48 h; series mostly up to 57.5 µM
Summary of the method: as §1

HeLa = details: Gynecologic cancer cell panel viability, ATPlite luminescence, 48 h; series mostly up to 57.5 µM
Summary of the method: as §1

Hek293T = details: Gynecologic cancer cell panel viability, ATPlite luminescence, 48 h, control line for the selectivity index; series mostly up to 57.5 µM
Summary of the method: as §1

JEG-3 = details: Gynecologic cancer cell panel viability, ATPlite luminescence, 48 h; series mostly up to 57.5 µM
Summary of the method: as §1

OV90 = details: Gynecologic cancer cell panel viability, ATPlite luminescence, 48 h; series mostly up to 57.5 µM
Summary of the method: as §1

PA-1 = details: Gynecologic cancer cell panel viability, ATPlite luminescence, 48 h; series mostly up to 57.5 µM
Summary of the method: as §1

SKOV3 = details: Gynecologic cancer cell panel viability, ATPlite luminescence, 48 h; series mostly up to 57.5 µM
Summary of the method: as §1

Tov-21-G = details: Gynecologic cancer cell panel viability, ATPlite luminescence, 48 h; series mostly up to 57.5 µM
Summary of the method: as §1

Tov112D = details: Gynecologic cancer cell panel viability, ATPlite luminescence, 48 h; series mostly up to 57.5 µM
Summary of the method: as §1

Measured: Potency
Potency is the fitted concentration of half-maximal effect.

OC1CCC(Nc2ncc3nc(Nc4c(F)cc(F)cc4F)n([C@H]4CCOC4)c3n2)CC1 (stereo not given in full)
inactive: all assays above

C=CC1(C)C=C2CCC3C(C)(C)C(O[C@@H]4O[C@@H](CO)[C@H](O)[C@H]4O)CCC3(C)C2CC1O[C@@H]1O[C@H](C)[C@H](O)[C@H](O)[C@H]1O (stereo not given in full)
inactive: all assays above

COC(=O)[C@@]1(c2ccc(C)cc2)C[C@H]1CN1CCC(O)(c2ccccc2)CC1
inactive: all assays above

O=C(Nc1ccc(S(=O)(=O)Nc2nccs2)cc1)C(c1ccccc1)c1ccccc1
inactive: all assays above

O=C(NCC(O)CO)c1ccncc1Nc1ccc(I)cc1F (stereo not given)
active: Es-2 2000 nM | OV90 79.4 nM | Tov-21-G 1580 nM
inactive: all other assays above

C=CC(C)(C)c1[nH]c2ccccc2c1C[C@@H]1NC(=O)[C@H](Cc2c[nH]c3ccccc23)NC1=O
inactive: all assays above

CC1(O)CC(O)C2(O)C=COC(O[C@@H]3O[C@H](CO)[C@@H](O)[C@H](O)[C@H]3O)C12 (stereo not given in full)
inactive: all assays above

CCc1cccc(CC)c1NC(=O)c1nn(C)c2c1CCc1cnc(Nc3ccc(C(=O)NC4CCN(C)CC4)cc3OC(F)(F)F)nc1-2
inactive: all assays above

CC(=O)O[C@]1(C(C)=O)CC[C@H]2[C@@H]3C[C@H](C)C4=CC(=O)C=C[C@]4(C)[C@@]3(F)[C@@H](O)C[C@@]21C
inactive: all assays above

COC1/C=C/C(C)(O)C(SCC(N)C(=O)O)CC(=O)OC(C)C(C)CC/C=C/1C (stereo not given)
inactive: all assays above

COC(=O)C1=CO[C@@H](O[C@@H]2O[C@H](CO)[C@@H](O)[C@H](O)[C@H]2O)[C@@H]2[C@@](C)(O)[C@@H](OC(=O)/C=C/c3ccc(O)cc3)C[C@]12O
inactive: all assays above

COc1cc(O)cc(C)c1C(=O)OC1C(CO)OC(OC2C(O)C(O)C(O)C(O)C2O)C(O)C1O (stereo not given)
inactive: all assays above

COc1cc(O)c([C@@H](CC(=O)N2CC(C)CC(C)C2)c2ccc3c(c2)OCO3)c(OC)c1 (stereo not given in full)
inactive: all assays above

CC(C)=CCC[C@](C)(O[C@@H]1O[C@H](CO)[C@@H](O)[C@H](O)[C@H]1O)[C@H]1CC[C@]2(C)[C@@H]1[C@H](O)CC1[C@@]3(C)CC[C@H](O)C(C)(C)C3[C@@H](O[C@@H]3O[C@H](CO)[C@@H](O)[C@H](O)[C@H]3O)C[C@]12C (stereo not given in full)
inactive: all assays above

CC1(C)CCCC2(C)C1CC(=O)C13CC(CCC12)C(O)(CO)C3 (stereo not given)
active: Es-2 4470 nM
inactive: all other assays above
